# Test results reported in ChEMBL document CHEMBL4888484, “Replenishing the malaria drug discovery pipeline: Screening and hit evaluation of the MMV Hit Generation Library 1 (HGL1) against asexual blood stage Plasmodium falciparum ,using a nano luciferase reporter read-out” (2022).
# Hit rate of the full screen: of about 4,800 compounds, about 420 (8.8%) showed an effect of 50% or more. Many of the other results were omitted from the sample, so strong results are more common in it than they were.
# Test system: Plasmodium falciparum
# Experiment: Confirmatory screen in NF54 nanoGlo assay, in single point, at 2uM, 72h
# Format: functional, Erythrocyte
# Settings: timepoint 72 hour
row,Compound,% Inhibition
1,O=C(Cn1cccn1)N1CC(c2nc(-c3ncccn3)no2)C1,5%
2,CC(C)C(=O)N1CC[C@H](CC(=O)NCc2ccncc2)C1,0%
3,COc1ccc(CCNC(=O)c2cc3n(n2)CCN(Cc2cccc(F)c2)C3=O)cc1OC,17%
4,Cc1cc(-n2c(C)cc(C(=O)Cn3c(C(F)(F)F)ccc(C(N)=O)c3=O)c2C)no1,25%
5,COc1cccc(-c2ccc(=O)n(CCC(=O)N3CCN(Cc4ccc5c(c4)OCO5)CC3)n2)c1,1%
6,O=C(c1ccc2c(c1)OCCCO2)N1CCCCC1,-3%
7,Cc1cc(C(=O)Nc2cc(Br)c(=O)n(C)c2)no1,-14%
8,COc1ccc([C@@H]2C=C(c3ccc(Cl)cc3)N=C3NC(NC(=O)c4ccccc4OC)=NN32)cc1,97%
9,Cc1cnc(C2CCC2)n1CCNS(=O)(=O)c1ccccc1,-4%
10,CC[C@H]1Cn2c(C(=O)NCc3ccc(C)o3)cc3cccc(c32)O1,-11%
11,CC(C)N(C(=O)c1cc(O)nc2ccccc12)C1CC1,-2%
12,Cc1ccc(OCc2cccc(-c3nc4c5cn[nH]c5ncn4n3)c2)c(C)c1,-7%
13,Cc1ccc(OCCNc2cc([C@H]3C[C@H](N)C3)nc(C3CC3)n2)cc1C,31%
14,Oc1c(-n2cncn2)cnc2ncnn12,-7%
15,C[C@@H](CNc1ncc(C(=O)N2CCOCC2)cc1Cl)c1nncn1C,-12%
16,Cc1nn(C(C)(C)C)c2nc(C3CC3)cc(C(=O)N(C)c3ccccc3)c12,81%
17,Cc1ccc(NC(=O)c2cn(CC3(O)CCN(Cc4ccccc4)CC3)nn2)c(C)c1,1%
18,CCO[C@@H](C)C(=O)Nc1n[nH]c(Cc2cccc(F)c2)n1,-1%
19,Cc1cc(-c2csc(CN3C(=O)CNC3=O)n2)cc(C)c1F,-4%
20,Cn1c(=O)c2c(-c3ccc(Cl)cc3)n(-c3cccc4cccc(N)c34)cc2n(C)c1=O,91%
21,CCOc1ccc(-c2cc(NC(=O)c3cc(-c4cccnc4)nc4ccccc34)on2)cc1OCC,94%

row,Compound,% Inhibition
1,Cc1csc(NC(=O)NCCc2cc(F)cc3c2OCOC3)n1,-14%
2,Cc1cc(S(=O)(=O)NC(=O)c2ccnc(C3CCCC3)n2)c(C)s1,-2%
3,NC(=O)C(=O)Nc1ccccc1C(F)(F)F,-8%
4,CC1=NN(c2ccccc2)C(O)C1C(c1ccccc1O)C1C(C)=NN(c2ccccc2)C1O (stereo not drawn),-7%
5,COc1cc(N2CCn3c(nc4cc(Cl)ccc43)C2)ccc1NC(=O)c1ccccc1OC,4%
6,Cc1c(C(=O)NC[C@](C)(O)c2ccc(F)cc2F)cnn1C,7%
7,COc1cccc2nc(C[C@H]3CN(CC(C)C)CC[C@H]3CC(=O)O)[nH]c12,-9%
8,Cc1cc(OC[C@@H](O)CNC(C)(C)CC(C)(C)C)cc(C)c1Cl,67%
9,COc1ccc(NC(=O)c2cc(C3CC3)nc3onc(C4CC4)c23)cc1Cl,-3%
10,Cc1cc(C)nc(NCCC[C@H]2CCCCO2)n1,-6%
11,c1ccc(-c2nc(C[n+]3ccc4c(c3)CCCC4)cs2)cc1,57%
12,Cc1nc[nH]c1CN1CCN(C(=O)CCC(C)C)[C@H]2CS(=O)(=O)C[C@H]21,0%
13,O=C(N[C@H](c1ccccc1)C1CC1)N1CCN(S(=O)(=O)c2cccc(F)c2)CC1,4%
14,COc1cccc(Cn2nc3ccc(S(=O)(=O)N4CCCC4)cn3c2=O)c1,2%
15,Cc1nc(Nc2ccc(F)cc2)nc2c1ncn2-c1ccc(F)cc1,-18%
16,CC(C)[C@H](OC(=O)n1ccnc1)C(=O)OC(C)(C)C,-10%
17,NC(=O)c1ccc(C(F)(F)F)n(CC(=O)N(Cc2ccc(F)cc2)C2CCCCC2)c1=O,-6%
18,O=C(Nc1ncc(CCO)s1)[C@@H]1CCCN1C(=O)Cc1cccs1,0%
19,Cc1c(C)n(C[C@@H](O)CNC2CCCC2)c2c(Cl)cccc12,-1%
20,COC(=O)c1ccc(C)c(NC(=O)c2ocnc2C2CC2)c1,2%
21,C[C@@](CO)(NC(=O)Nc1cc(-c2ccco2)ccc1F)C1CC1,-4%

row,Compound,% Inhibition
1,COc1cc(C(=O)NC2CCCCC2)cc2occc12,-8%
2,O=C(Nc1cccc(Oc2c(F)c(F)c(-c3c(F)c(F)c(Oc4cccc(NC(=O)c5ccccc5)c4)c(F)c3F)c(F)c2F)c1)c1ccccc1,5%
3,COc1cccc(CCC(=O)N2CCN3CCC2C3)c1F (stereo not drawn),-15%
4,O=S(=O)(Nc1ccc(F)cc1OCC1CC1)c1cn[nH]c1,-12%
5,O=C(O)[C@H]1CC(=O)N(c2ccc3nc(-c4cccc(F)c4)oc3c2)C1,-6%
6,Cc1ccc(-c2c[n+](-c3ccc(OC(F)F)cc3)c3n2CCCCC3)cc1,67%
7,COCc1nsc(N2CCC(c3ccccc3)CC2C)n1 (stereo not drawn),1%
8,Cc1ccc(NC(=O)c2cc[nH]n2)c(C)c1,-18%
9,O=C(c1ccccn1)N1CC(n2cnnc2[C@@H]2CCCO2)C1,-8%
10,Cc1cc(C)cc(-c2cc3nc(C)cc(N4CCC(C(=O)Nc5ccc(C)c(Cl)c5)CC4)n3n2)c1,0%
11,CC(Oc1ccc2c(c1)C(c1ccccc1)N(Cc1ccccc1F)CC2)C(=O)NC1CC1 (stereo not drawn),56%
12,COc1ccc(OC)c(S(=O)(=O)N2C[C@H]3CCCC(=O)N[C@H]3C2)c1,-4%
13,CC(C)(C)OC(=O)NC1CCCN(CC2CN(c3ccc(F)cc3)C(=O)O2)C1 (stereo not drawn),-8%
14,CCCN1C(=O)c2ccccc2N2C(=O)CC[C@@]12C(=O)Nc1ccccc1,91%
15,CC(CC1OCC(C[N+]2(Cc3ccccc3)CCCCC2)O1)CC(C)(C)C (stereo not drawn),57%
16,Cc1oc(=S)n2c1C[C@@H](c1ccccc1)N(Cc1ccccc1)C2,-15%
17,Cc1ccc(S(=O)(=O)c2ccc3c(c2)Oc2ccccc2N3)cc1,-10%
18,CCc1cccc(NC(=O)Cn2ccc3ccc(-c4nnc(C)o4)cc32)c1,81%
19,CC(C)(C)OC(=O)NC1CCN(c2ncc(C(=O)NCc3ccc(F)c(Cl)c3)c(N)n2)CC1,-17%
20,O=C(Nc1ccc2c(c1)c1cc(Br)ccc1n2Cc1ccccc1)c1ccccc1,4%
21,COc1cccc(CNCc2ccccc2)c1OCc1ccccc1Cl,-1%
